Assay results: ChEMBL document CHEMBL1961873, “Compounds: GSK PKIS; Assays: Nanosyn kinase panel” (2012)
“And” between values parts separate entries of the source, which are not always exact repeats. Equal values may be shown once.

How the values were obtained:
[1] = molecular target: Mast/stem cell growth factor receptor Kit (Homo sapiens) (UniProt P10721); conditions: at 1 µM
[2] = tested on: Mast/stem cell growth factor receptor Kit (Homo sapiens), P10721 [D816V]; conditions: at 0.1 µM
[3] = tested on: Mast/stem cell growth factor receptor Kit (Homo sapiens), P10721 [D816V]; conditions: at 1 µM
[4] = tested on: Mast/stem cell growth factor receptor Kit (Homo sapiens), P10721 [T670I]; conditions: at 0.1 µM
[5] = tested on: Mast/stem cell growth factor receptor Kit (Homo sapiens), P10721 [T670I]; conditions: at 1 µM
[6] = tested on: Mast/stem cell growth factor receptor Kit (Homo sapiens), P10721 [V560G]; conditions: at 0.1 µM
[7] = tested on: Mast/stem cell growth factor receptor Kit (Homo sapiens), P10721 [V560G]; conditions: at 1 µM
[8] = molecular target: Tyrosine-protein kinase Lck (Homo sapiens) (UniProt P06239); conditions: at 0.1 µM
[9] = molecular target: Tyrosine-protein kinase Lck (Homo sapiens) (UniProt P06239); conditions: at 1 µM
[10] = molecular target: Leukocyte tyrosine kinase receptor (Homo sapiens) (UniProt P29376); conditions: at 0.1 µM
Leukocyte tyrosine kinase receptor (Homo sapiens), sequence (P29376 whole entry): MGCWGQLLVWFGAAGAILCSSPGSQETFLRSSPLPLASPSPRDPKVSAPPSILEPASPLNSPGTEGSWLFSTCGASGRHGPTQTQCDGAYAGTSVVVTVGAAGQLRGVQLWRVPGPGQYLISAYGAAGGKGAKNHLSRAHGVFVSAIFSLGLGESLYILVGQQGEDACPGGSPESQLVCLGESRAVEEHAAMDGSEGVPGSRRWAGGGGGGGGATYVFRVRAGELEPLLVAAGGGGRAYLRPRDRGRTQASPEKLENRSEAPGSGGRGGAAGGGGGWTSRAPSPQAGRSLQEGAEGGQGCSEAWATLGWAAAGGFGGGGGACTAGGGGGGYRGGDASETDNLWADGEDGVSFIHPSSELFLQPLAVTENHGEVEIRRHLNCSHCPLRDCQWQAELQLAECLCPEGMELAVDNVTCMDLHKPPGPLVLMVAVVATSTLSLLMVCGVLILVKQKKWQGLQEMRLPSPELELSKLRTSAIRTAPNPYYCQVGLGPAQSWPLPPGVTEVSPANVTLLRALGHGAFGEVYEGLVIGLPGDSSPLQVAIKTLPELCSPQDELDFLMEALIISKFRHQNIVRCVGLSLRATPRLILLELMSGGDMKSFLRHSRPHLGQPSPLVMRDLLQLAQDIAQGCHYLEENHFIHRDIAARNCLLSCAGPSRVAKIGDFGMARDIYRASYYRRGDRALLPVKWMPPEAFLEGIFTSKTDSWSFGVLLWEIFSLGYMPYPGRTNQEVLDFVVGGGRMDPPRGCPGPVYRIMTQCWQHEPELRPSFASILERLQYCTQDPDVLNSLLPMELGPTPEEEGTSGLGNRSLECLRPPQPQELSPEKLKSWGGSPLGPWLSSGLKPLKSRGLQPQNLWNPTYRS

Mast/stem cell growth factor receptor Kit (Homo sapiens), sequence (P10721 whole entry): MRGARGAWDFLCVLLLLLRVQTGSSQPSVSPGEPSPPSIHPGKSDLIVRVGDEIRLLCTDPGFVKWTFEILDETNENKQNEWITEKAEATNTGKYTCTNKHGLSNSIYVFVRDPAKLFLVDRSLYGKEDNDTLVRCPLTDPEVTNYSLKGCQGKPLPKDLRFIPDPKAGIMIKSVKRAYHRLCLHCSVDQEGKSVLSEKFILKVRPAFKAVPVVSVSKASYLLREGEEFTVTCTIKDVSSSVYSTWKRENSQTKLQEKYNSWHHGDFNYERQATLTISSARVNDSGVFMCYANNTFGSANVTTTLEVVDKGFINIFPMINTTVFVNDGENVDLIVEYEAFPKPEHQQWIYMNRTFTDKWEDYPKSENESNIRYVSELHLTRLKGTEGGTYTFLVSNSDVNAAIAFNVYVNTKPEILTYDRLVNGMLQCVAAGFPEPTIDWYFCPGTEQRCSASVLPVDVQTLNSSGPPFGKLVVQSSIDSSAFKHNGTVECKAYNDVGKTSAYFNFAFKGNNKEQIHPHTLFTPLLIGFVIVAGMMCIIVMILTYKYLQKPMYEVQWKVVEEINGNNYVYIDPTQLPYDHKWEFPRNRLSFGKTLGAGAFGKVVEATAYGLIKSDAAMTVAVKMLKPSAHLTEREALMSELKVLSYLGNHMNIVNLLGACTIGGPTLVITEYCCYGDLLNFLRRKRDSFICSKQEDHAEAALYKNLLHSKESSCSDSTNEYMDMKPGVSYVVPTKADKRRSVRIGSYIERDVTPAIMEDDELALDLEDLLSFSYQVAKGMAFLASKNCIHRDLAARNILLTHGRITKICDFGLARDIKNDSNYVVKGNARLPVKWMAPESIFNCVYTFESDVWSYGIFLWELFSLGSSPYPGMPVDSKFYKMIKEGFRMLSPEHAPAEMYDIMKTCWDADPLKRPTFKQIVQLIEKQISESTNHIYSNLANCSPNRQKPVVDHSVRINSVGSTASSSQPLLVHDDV
Mast/stem cell growth factor receptor Kit (Homo sapiens), P10721 [V560G], sequence (P10721 whole entry V560G): as the sequence (P10721 whole entry) above, with V560G counted along it
Mast/stem cell growth factor receptor Kit (Homo sapiens), P10721 [D816V], sequence (P10721 whole entry D816V): as the sequence (P10721 whole entry) above, with D816V counted along it
Mast/stem cell growth factor receptor Kit (Homo sapiens), P10721 [T670I], sequence (P10721 whole entry T670I): as the sequence (P10721 whole entry) above, with T670I counted along it
Tyrosine-protein kinase Lck (Homo sapiens), sequence (P06239 2-509 limits assumed): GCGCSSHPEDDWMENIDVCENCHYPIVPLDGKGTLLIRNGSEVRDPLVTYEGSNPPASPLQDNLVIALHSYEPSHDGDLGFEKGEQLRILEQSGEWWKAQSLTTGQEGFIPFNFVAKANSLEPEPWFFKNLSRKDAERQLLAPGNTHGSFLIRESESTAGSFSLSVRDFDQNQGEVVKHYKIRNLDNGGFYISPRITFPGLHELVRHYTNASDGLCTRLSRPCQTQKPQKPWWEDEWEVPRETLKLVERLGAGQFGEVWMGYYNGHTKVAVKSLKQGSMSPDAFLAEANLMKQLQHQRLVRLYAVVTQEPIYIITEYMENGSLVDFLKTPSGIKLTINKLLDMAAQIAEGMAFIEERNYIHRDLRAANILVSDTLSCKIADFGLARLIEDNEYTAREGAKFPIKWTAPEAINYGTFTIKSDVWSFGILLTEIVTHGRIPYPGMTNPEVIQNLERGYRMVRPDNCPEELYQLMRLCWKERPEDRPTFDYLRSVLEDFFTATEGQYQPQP

| SMILES | inhibition [1] | inhibition [2] | inhibition [3] | inhibition [4] | inhibition [5] | inhibition [6] | inhibition [7] | inhibition [8] | inhibition [9] | inhibition [10] |
| --- | --- | --- | --- | --- | --- | --- | --- | --- | --- | --- |
| O=C(O[C@H]1CN[C@H](C#Cc2cc3ncnc(Nc4ccc5c(ccn5Cc5cc(F)ccc5F)c4)c3s2)C1)N1CCOCC1 | 2.34% | 3.87% | 3.82% | 3.88% | 2.88% | -0.88% | -2.32% | 2.27% | 4.87% | 5.27% |
| CCS(=O)(=O)c1ccc(OC)c(Nc2ncc(-c3cccc(C(C)=O)c3)o2)c1 | 71.4% | 5.74% | 12.1% | -0.79% | 10.7% | 3.47% | 13% | 2.7% | 25.4% | 2.87% |
| Cc1cc(O)cc(C)c1/C=C/c1cncc(C(N)=O)c1 | 66.6% | 3.61% | 2.03% | 2.25% | 1.74% | 2.69% | 22.9% | 8.78% | 44.1% | 2.14% |
| N#Cc1cccc(Nc2ncc(-c3ccccc3)o2)c1 | 79.6% | 1.87% | 2.5% | 2.85% | 35.8% | 4.29% | 23.8% | 2.79% | 1.76% | 4.04% |
| COC(=O)Nc1nc2cc(Oc3ccc(NC(=O)Nc4ccccc4)cc3)ccc2[nH]1 | 68% | 2.82% | 12% | 4.22% | 8.76% | 25.3% | 67.9% | 2.87% | 4.96% | 2.55% |
| CS(=O)(=O)Nc1ccc(-c2ccc3c(NC(=O)C4CC4)n[nH]c3c2)cc1 | 6.32% | 2.91% | 2.86% | 1.55% | 1.56% | 0.02% | 0.94% | 2.88% | 8.63% | 4.21% |
| FC(F)(F)CNc1nccc(-c2cnn3ncccc23)n1 | 3.6% | 0.88% | 2.79% | 0.67% | 0.91% | -2.94% | 0.4% | 1.7% | 3.74% | 2.72% |
| Nc1nonc1-c1nc2cnccc2n1C1CC1 | 14.9% and 15.5% | 3.53% and 1.67% | 3.46% and 2.18% | 1.4% and 2.21% | 6.91% and 8.64% | -1.94% and 0.52% | -1.23% and -2.01% | 3.06% and -3.03% | 3.02% and -1.62% | 2.93% and 1.07% |
| CN1CCN(Cc2ccc(-c3cc4ncnc(Nc5ccc(OCc6cccc(F)c6)c(Cl)c5)c4s3)o2)CC1 | 11.5% and 12.7% | 3.79% and 5.98% | 5.98% and 4.53% | 2.89% and 2.77% | 2.77% and 5.27% | -1.59% and -3.38% | 2.22% and 1.14% | 4.76% and 7.19% | 22.2% and 27.2% | 3.61% and 4.17% |
| Fc1ccc(Nc2nccc(-c3c(-c4ccc(C(F)(F)F)cc4)nn4ncccc34)n2)cc1F | 4.68% | 2.15% | 2.45% | 0.78% | 2.14% | -1.76% | 1.06% | 3.17% | 0.53% | 2.82% |
| COc1cc2c(cc1Nc1nc(Nc3cccc(F)c3C(N)=O)c3cc[nH]c3n1)N(C(=O)CN1CCN(C(C)C)CC1)CC2 | 1.51% | -0.69% | 0.07% | -0.28% | -0.5% | -3.41% | -2.31% | 2.47% | 0.75% | 27.6% |
| COc1ccccc1-c1cc(/C=C2\C(=O)Nc3ncc(Br)cc32)cc(Br)c1O | 27.9% | 4.84% | 1.87% | 3.92% | 3.21% | 1.58% | 4.31% | 2.46% | 8.22% | 3.94% |
| Cc1c2ccc(N(C)c3ccnc(Nc4cccc(S(N)(=O)=O)c4)n3)cc2nn1C | 98% | 2.85% | 5.89% | 22% | 81.1% | 69.9% | 80.3% | 20.3% | 66.6% | 4.98% |
| CN(c1ccc(NC(=O)NCCN2CCOCC2)cc1)c1ccnc(Nc2ccc(CS(C)(=O)=O)cc2)n1 | 94.2% | 2.49% | 4.98% | 21.6% | 73.6% | 57.2% | 84.5% | 1.63% | 11% | 2.84% |
| O=C(Nc1n[nH]c2nnc(-c3cccnc3)cc12)C1CC1 | 2.59% | -1.93% | 1.15% | -0.12% | 0.35% | 2.26% | 1.71% | 1.03% | 3.69% | 1.26% |
| COc1c(C(N)=O)cc(-c2ccc(Cl)cc2)cc1-c1ccc(S(N)(=O)=O)cc1 | 11.2% | 3.27% | 3.88% | 1.48% | 2.82% | 1.14% | -3.65% | 3.23% | 2.89% | 5.37% |

| SMILES | inhibition [1] | inhibition [2] | inhibition [3] | inhibition [4] | inhibition [5] | inhibition [6] | inhibition [7] | inhibition [8] | inhibition [9] | inhibition [10] |
| --- | --- | --- | --- | --- | --- | --- | --- | --- | --- | --- |
| CS(=O)(=O)CCNCc1ccoc1-c1ccc2ncnc(Nc3ccc(OCc4ccccc4)cc3)c2c1 | 6.88% | 5.01% | 1.5% | 2.27% | 2.3% | 0.74% | 3.57% | 1.79% | 8.23% | 1.59% |
| CC1(C)CC(n2cnc(-c3ccc(F)cc3)c2-c2ccnc(N)n2)CC(C)(C)N1 | 2.82% | -0.86% | -3.56% | 2.5% | 1.11% | 1.03% | -0.87% | -0.02% | 6.94% | 1.09% |
| CNC(=O)c1ncccc1Nc1nc(Nc2cc3c(cc2OC)CCCN3C(=O)CN(C)C)nc2[nH]ccc12 | 3.44% | 1.27% | 4.76% | 3.12% | 1.68% | -0.63% | 0.67% | 2.48% | 4.71% | 86.9% |
| O=C1Nc2ccccc2/C1=C1\CCc2cc(O)ccc21 | 93.7% | 4.08% | 1.34% | 39.3% | 88.1% | 6.44% | 41.6% | 3.68% | 8.53% | 7.84% |
| CC(C)c1ccc(-c2cc(-c3c[nH]nc3-c3ccccn3)ccn2)cc1 | 2.85% | 0.06% | 3.83% | 1.04% | 1.23% | -0.59% | 3.5% | 1.31% | -0.13% | 1.24% |
| COc1cccc(Nc2nccc(-c3cnn4ncccc34)n2)c1 | 99.3% | -1.05% | 4.28% | 60.9% | 95.3% | 40.2% | 78.3% | 3.11% | 11.2% | 4.15% |
| OCCCNc1nccc(-c2c(-c3ccc(F)cc3)nn3cc(C(F)(F)F)ccc23)n1 | 8.99% | 1.58% | 0.33% | -0.18% | 0.98% | -1.46% | -0.39% | 1.91% | 5.83% | 3.02% |
| NS(=O)(=O)c1cccc(N/C=C2\C(=O)Nc3ccccc32)c1 | 63.9% | 3.62% | 2.43% | 6.57% | 45.2% | -0.34% | 8.83% | 2.31% | 6.78% | 3.74% |
| CCOc1ccc2c(-c3ccnc(Nc4cc(OC)cc(C(F)(F)F)c4)n3)cnn2n1 | 56.5% | -2.22% | 2.86% | 1.55% | 14.5% | 2.02% | 5.97% | 1.12% | 4.52% | 0.61% |
| CNC(=O)c1cncc(/C=C/c2ccccc2C)c1 | 14.5% | 1.55% | 3.24% | 3.26% | 4.48% | 3.49% | 5.75% | 1.99% | 7.19% | 2.41% |
| CC1=C(C(=O)Nc2ccc3[nH]nc(C)c3c2)C(c2ccc(C(F)(F)F)cc2)CC(=O)N1 (stereo not given) | 2.22% | 5.34% | 1.99% | -0.21% | 1.75% | 0.71% | -0.03% | 5.93% | 18.8% | 1.5% |
| CNC(=O)c1sc(-n2cnc3cc(OC)c(OC)cc32)cc1OCc1ccccc1C(F)(F)F | 6.11% | 2.29% | 6.55% | 1.67% | 1.95% | -0.58% | 0.44% | 3.6% | 11.9% | 2.32% |
| CS(=O)(=O)CCNCc1ccc(-c2ccc3ncnc(Nc4ccc(OCc5cccc(C(F)(F)F)c5)cc4)c3c2)o1 | 11.4% | 2.25% | 0.02% | 5.03% | 5.44% | -4.38% | -2.24% | 3.86% | 7.98% | 5.96% |
| NC(=O)c1ccc2c(-c3ccnc(NCCCO)n3)c(-c3ccc(F)cc3)nn2c1 | 25.4% | 8.24% | 1.86% | 4.73% | 2.71% | -0.84% | 0.77% | 2.46% | 8.13% | 4.67% |
| CCS(=O)(=O)c1ccc(OC)c(Nc2ncc(-c3cccc(F)c3)o2)c1 | 97% | 4.96% | 9.62% | 19.7% | 81.3% | 0.05% | 34.1% | 20.4% | 64.1% | 7.85% |
